# Measured values from the supplement of paper PMC4466140.
# Biological target: ScBbc1
# Experiment: SPOT peptide array binding signal intensity (averaged, normalized) (arbitrary units (background-subtracted, floor 0; scale differs between SH3 domains)); higher = stronger binding of the SH3 domain to the peptide
# Outline: (§1)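 Cellulose membranes carried synthetic 15-mer peptides with cysteines swapped for serines. These were incubated overnight at 4°C with 10 μg/ml of GST-fused SH3 domains from four yeast species in TBS-based blocking buffer. Binding signal, detected with anti-GST antibody and quantified in Genespotter, is the normalized, background-subtracted spot intensity averaged over replicates, in arbitrary units specific to each domain.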
row,Binder,SPOT peptide array binding signal intensity
1,KKEKKPPKIPKKVYT,1

# Biological target: ScBem1-D1
# Experiment: as above
# Outline: as §1
row,Binder,SPOT peptide array binding signal intensity
1,KKEKKPPKIPKKVYT,16

# Biological target: ScBzz1-D1
# Experiment: as above
# Outline: as §1
row,Binder,SPOT peptide array binding signal intensity
1,KKEKKPPKIPKKVYT,98

# Biological target: ScBzz1-D2
# Experiment: as above
# Outline: as §1
row,Binder,SPOT peptide array binding signal intensity
1,KKEKKPPKIPKKVYT,9.5

# Biological target: ScCyk3
# Experiment: as above
# Outline: as §1
row,Binder,SPOT peptide array binding signal intensity
1,KKEKKPPKIPKKVYT,≤ 0

# Biological target: ScFus1
# Experiment: as above
# Outline: as §1
row,Binder,SPOT peptide array binding signal intensity
1,KKEKKPPKIPKKVYT,≤ 0

# Biological target: ScHof1
# Experiment: as above
# Outline: as §1
row,Binder,SPOT peptide array binding signal intensity
1,KKEKKPPKIPKKVYT,1.5

# Biological target: ScHse1
# Experiment: as above
# Outline: as §1
row,Binder,SPOT peptide array binding signal intensity
1,KKEKKPPKIPKKVYT,91

# Biological target: ScLsb1
# Experiment: as above
# Outline: as §1
row,Binder,SPOT peptide array binding signal intensity
1,KKEKKPPKIPKKVYT,4.75

# Biological target: ScLsb2
# Experiment: as above
# Outline: as §1
row,Binder,SPOT peptide array binding signal intensity
1,KKEKKPPKIPKKVYT,2

# Biological target: ScLsb3
# Experiment: as above
# Outline: as §1
row,Binder,SPOT peptide array binding signal intensity
1,KKEKKPPKIPKKVYT,256

# Biological target: ScLsb4
# Experiment: as above
# Outline: as §1
row,Binder,SPOT peptide array binding signal intensity
1,KKEKKPPKIPKKVYT,≤ 0

# Biological target: ScMyo3
# Experiment: as above
# Outline: as §1
row,Binder,SPOT peptide array binding signal intensity
1,KKEKKPPKIPKKVYT,≤ 0

# Biological target: ScMyo5
# Experiment: as above
# Outline: as §1
row,Binder,SPOT peptide array binding signal intensity
1,KKEKKPPKIPKKVYT,4.25

# Biological target: ScNbp2
# Experiment: as above
# Outline: as §1
row,Binder,SPOT peptide array binding signal intensity
1,KKEKKPPKIPKKVYT,2

# Biological target: ScPex13
# Experiment: as above
# Outline: as §1
row,Binder,SPOT peptide array binding signal intensity
1,KKEKKPPKIPKKVYT,11

# Biological target: ScRvs167
# Experiment: as above
# Outline: as §1
row,Binder,SPOT peptide array binding signal intensity
1,KKEKKPPKIPKKVYT,2

# Biological target: ScSho1
# Experiment: as above
# Outline: as §1
row,Binder,SPOT peptide array binding signal intensity
1,KKEKKPPKIPKKVYT,109

# Biological target: ScSla1-D1-D2
# Experiment: as above
# Outline: as §1
row,Binder,SPOT peptide array binding signal intensity
1,KKEKKPPKIPKKVYT,10

# Biological target: ScSla1-D3
# Experiment: as above
# Outline: as §1
row,Binder,SPOT peptide array binding signal intensity
1,KKEKKPPKIPKKVYT,14.5

# Biological target: SpAbp1-D1
# Experiment: as above
# Outline: as §1
row,Binder,SPOT peptide array binding signal intensity
1,KKEKKPPKIPKKVYT,396

# Biological target: SpBbc1
# Experiment: as above
# Outline: as §1
row,Binder,SPOT peptide array binding signal intensity
1,KKEKKPPKIPKKVYT,3.5

# Biological target: SpBzz1-D1
# Experiment: as above
# Outline: as §1
row,Binder,SPOT peptide array binding signal intensity
1,KKEKKPPKIPKKVYT,158

# Biological target: SpBzz1-D2
# Experiment: as above
# Outline: as §1
row,Binder,SPOT peptide array binding signal intensity
1,KKEKKPPKIPKKVYT,0.75

# Biological target: SpCyk3
# Experiment: as above
# Outline: as §1
row,Binder,SPOT peptide array binding signal intensity
1,KKEKKPPKIPKKVYT,≤ 0

# Biological target: SpHof1
# Experiment: as above
# Outline: as §1
row,Binder,SPOT peptide array binding signal intensity
1,KKEKKPPKIPKKVYT,1.75

# Biological target: SpHof1-2
# Experiment: as above
# Outline: as §1
row,Binder,SPOT peptide array binding signal intensity
1,KKEKKPPKIPKKVYT,1

# Biological target: SpHof1-3
# Experiment: as above
# Outline: as §1
row,Binder,SPOT peptide array binding signal intensity
1,KKEKKPPKIPKKVYT,6.25

# Biological target: SpHse1
# Experiment: as above
# Outline: as §1
row,Binder,SPOT peptide array binding signal intensity
1,KKEKKPPKIPKKVYT,1.5

# Biological target: SpLsb1
# Experiment: as above
# Outline: as §1
row,Binder,SPOT peptide array binding signal intensity
1,KKEKKPPKIPKKVYT,55

# Biological target: SpLsb4
# Experiment: as above
# Outline: as §1
row,Binder,SPOT peptide array binding signal intensity
1,KKEKKPPKIPKKVYT,≤ 0

# Biological target: SpMyo1
# Experiment: as above
# Outline: as §1
row,Binder,SPOT peptide array binding signal intensity
1,KKEKKPPKIPKKVYT,3.25

# Biological target: SpNbp2
# Experiment: as above
# Outline: as §1
row,Binder,SPOT peptide array binding signal intensity
1,KKEKKPPKIPKKVYT,≤ 0

# Biological target: SpPex13
# Experiment: as above
# Outline: as §1
row,Binder,SPOT peptide array binding signal intensity
1,KKEKKPPKIPKKVYT,≤ 0

# Biological target: SpRvs167
# Experiment: as above
# Outline: as §1
row,Binder,SPOT peptide array binding signal intensity
1,KKEKKPPKIPKKVYT,8.33

# Biological target: SpSla1-D1-D2
# Experiment: as above
# Outline: as §1
row,Binder,SPOT peptide array binding signal intensity
1,KKEKKPPKIPKKVYT,4

# Biological target: SpSla1-D3
# Experiment: as above
# Outline: as §1
row,Binder,SPOT peptide array binding signal intensity
1,KKEKKPPKIPKKVYT,3.5
